Rows were chosen to be rich in hits. Some 12% of all compounds tested hit in one or more screens of this group.
HP1b binding inh – HP1-beta chromodomain-methylated histone interaction inhibition. AlphaScreen HP1-beta / biotin-H3K9me3 peptide binding. Potency, µM (titrated, usually from 114 µM), inactives show top-dose activity change, negative = inhibition, usual class: inhibitors. 0.56% of 390,000 active; note: nearly all actives have a fitted effect of over 70% in size
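Compound inhibition of the preformed complex between 50 nM HP1-beta and 50 nM biotinylated H3K9me3 peptide was read by AlphaScreen. Buffer was PBS pH 7.4 with 0.01% Tween-20. Incubations ran 30 min at room temperature, with 10 ug/mL donor/acceptor beads.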
BAZ2B block – inhibitors of human BAZ2B bromodomain | AlphaScreen BAZ2B-H3K14Ac peptide displacement | 4.4% of 360,000 active | Q9UIF8 | Potency, µM (highest dose often 114 µM), for the others: at the highest dose activity change, negative = inhibition, usual class: inhibitors; note: % is set by controls: 0 for no effect and ±100 for the full control effect; nearly all actives have a fitted effect of over 60% in size
Target sequence (Q9UIF8 whole entry, looked up): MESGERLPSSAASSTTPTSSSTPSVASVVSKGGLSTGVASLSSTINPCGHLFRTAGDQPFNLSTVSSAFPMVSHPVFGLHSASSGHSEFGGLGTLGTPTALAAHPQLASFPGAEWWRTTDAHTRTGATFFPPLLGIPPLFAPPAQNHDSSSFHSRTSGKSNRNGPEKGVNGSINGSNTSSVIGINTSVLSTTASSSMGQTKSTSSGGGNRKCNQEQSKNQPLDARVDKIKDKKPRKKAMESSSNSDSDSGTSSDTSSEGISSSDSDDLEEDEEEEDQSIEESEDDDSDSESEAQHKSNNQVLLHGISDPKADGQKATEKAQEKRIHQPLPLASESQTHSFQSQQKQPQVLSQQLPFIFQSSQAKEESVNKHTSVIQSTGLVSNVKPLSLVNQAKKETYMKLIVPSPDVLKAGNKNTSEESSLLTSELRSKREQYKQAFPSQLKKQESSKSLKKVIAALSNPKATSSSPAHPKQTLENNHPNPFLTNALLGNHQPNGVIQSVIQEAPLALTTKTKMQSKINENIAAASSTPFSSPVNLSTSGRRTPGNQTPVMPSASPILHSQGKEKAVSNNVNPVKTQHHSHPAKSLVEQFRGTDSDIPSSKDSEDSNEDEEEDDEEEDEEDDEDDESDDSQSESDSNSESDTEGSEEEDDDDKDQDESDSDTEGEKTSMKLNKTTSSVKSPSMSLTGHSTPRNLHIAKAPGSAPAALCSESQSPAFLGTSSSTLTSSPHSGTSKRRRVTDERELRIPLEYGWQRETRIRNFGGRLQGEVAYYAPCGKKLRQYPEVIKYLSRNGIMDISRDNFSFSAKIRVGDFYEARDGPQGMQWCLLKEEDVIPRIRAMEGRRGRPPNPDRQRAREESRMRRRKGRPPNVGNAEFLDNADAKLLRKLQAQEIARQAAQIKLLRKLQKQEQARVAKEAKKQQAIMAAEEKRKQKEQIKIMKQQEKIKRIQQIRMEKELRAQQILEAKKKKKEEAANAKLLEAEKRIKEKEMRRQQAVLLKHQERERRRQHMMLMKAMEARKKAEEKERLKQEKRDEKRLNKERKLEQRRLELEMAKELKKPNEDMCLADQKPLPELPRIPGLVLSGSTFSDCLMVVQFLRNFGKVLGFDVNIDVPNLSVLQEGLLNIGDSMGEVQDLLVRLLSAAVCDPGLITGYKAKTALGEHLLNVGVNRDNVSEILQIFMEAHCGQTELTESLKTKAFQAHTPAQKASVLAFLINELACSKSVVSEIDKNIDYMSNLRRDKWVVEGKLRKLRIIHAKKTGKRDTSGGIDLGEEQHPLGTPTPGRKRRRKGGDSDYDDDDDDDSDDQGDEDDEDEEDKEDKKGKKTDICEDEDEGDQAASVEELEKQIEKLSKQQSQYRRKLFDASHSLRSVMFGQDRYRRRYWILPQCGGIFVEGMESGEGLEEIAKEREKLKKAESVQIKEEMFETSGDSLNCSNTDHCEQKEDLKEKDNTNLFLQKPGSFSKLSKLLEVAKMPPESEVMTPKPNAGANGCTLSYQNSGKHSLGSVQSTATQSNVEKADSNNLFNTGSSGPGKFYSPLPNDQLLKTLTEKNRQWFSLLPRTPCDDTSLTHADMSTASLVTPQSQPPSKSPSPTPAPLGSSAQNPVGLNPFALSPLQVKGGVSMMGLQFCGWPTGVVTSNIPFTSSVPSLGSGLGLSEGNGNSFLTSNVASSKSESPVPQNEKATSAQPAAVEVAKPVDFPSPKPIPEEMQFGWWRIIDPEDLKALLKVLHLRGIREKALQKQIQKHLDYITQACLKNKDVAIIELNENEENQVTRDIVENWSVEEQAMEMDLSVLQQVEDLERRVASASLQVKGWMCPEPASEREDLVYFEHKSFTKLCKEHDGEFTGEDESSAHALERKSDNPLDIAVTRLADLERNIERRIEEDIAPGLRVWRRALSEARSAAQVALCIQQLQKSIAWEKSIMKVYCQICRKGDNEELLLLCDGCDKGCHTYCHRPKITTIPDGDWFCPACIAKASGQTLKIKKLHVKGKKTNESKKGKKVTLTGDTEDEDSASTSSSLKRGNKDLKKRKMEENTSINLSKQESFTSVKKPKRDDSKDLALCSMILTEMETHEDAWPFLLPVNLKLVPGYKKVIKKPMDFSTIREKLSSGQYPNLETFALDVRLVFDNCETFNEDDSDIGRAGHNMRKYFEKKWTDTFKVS
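Multi-concentration screen (max 110 uM) measuring displacement of acetylated histone H3 peptide from BAZ2B by AlphaScreen, using 50 nM protein, 50 nM peptide and 10 ug/mL streptavidin donor plus Ni-chelate acceptor beads.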
Sfp inh – Sfp phosphopantetheinyl transferase inhibition; Potency, µM, inactives show largest response in the series, negative = inhibition, hits mostly inhibitors; Biochemical Sfp PPTase activity, qHTS; Q9F4F7; 3.5% of 310,000 active; AID 1490;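 note: the enzyme is Sfp with the accession as filed and its product quenches rhodamine fluorescence; 0% = enzyme reaction without inhibitor and -100% = no enzyme wells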
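Buffer: 50 mM Hepes-Na pH 7.6, 10 mM MgCl2, 0.01% Nonidet P-40, 0.01% BSA. Enzyme 15 nM, pre-exposed to compound 15 min; substrates then added and fluorescence change tracked over 30 min.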
JMJD2A Tudor inh – blocks the human JMJD2A Tudor domain; O75164; AlphaScreen JMJD2A-Tudor / H3K4me3 peptide binding; Potency, µM (top dose mostly 114 µM), for the others: at the top dose activity change, negative = inhibition, actives largely listed as inhibitors; 4.4% of 390,000 active; note: % is set by controls: 0 for no effect and ±100 for the full control effect; nearly all actives have a fitted effect of over 50% in size
PLK1 PBD inh – PLK1 (human) polo-box domain binding inhibition; Plk1 PBD binding of FITC phosphopeptide, fluorescence polarization; Potency, µM, inactives show max response, negative = inhibition, hits mostly inhibitors; 2.8% of 360,000 active; AID 720504; note: series mostly up to about 57 µM; % is set by controls: 0 for no effect and ±100 for the full control effect; nearly all actives have a fitted effect of over 65% in size
G9a inh – G9a (human) methyltransferase inhibition | Q96KQ7 | G9a H3K9 monomethylation, AlphaScreen, 2 h | Potency, µM (top dose mostly 102 µM), inactives show at the top dose activity, negative = inhibition, hits mostly inhibitors | 8.8% of 350,000 active | AID 504332; note: % is set by controls: 0 for no effect and ±100 for the full control effect; nearly all actives have a fitted effect of over 75% in size
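Signal arises when biotinylated H3K9 peptide, once monomethylated, bridges streptavidin donor and antibody-captured acceptor beads. Enzyme at 20 nM was preincubated 15 min with test compounds; peptide 500 nM and SAM 20 uM then reacted for 2 h.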
* hit, by the source's call; ? = inconclusive; . = not tested or not shown; [ ] = another dose, or the depositor's remark. Calls come from the whole dose curve; as a rule, active = well fitted curve in the direction sought with a large enough effect; inconclusive = small, poorly fitted or top-dose-only effect, or another doubt; inactive = no such curve, though single readings can be large; an effect the other way counts as inactive or inconclusive. Potency is the fitted concentration of half-maximal effect.

SMILES	HP1b binding inh	BAZ2B block	Sfp inh	JMJD2A Tudor inh	PLK1 PBD inh	G9a inh
CC1(C)CNC(=O)c2sc(NC(=O)c3ccccc3)nc2C1	13.0%	-10.5%	13.9%	-16.1%	-24.2%	8.1%
COc1ccc(NS(=O)(=O)c2cc(NC(=O)C3CCCO3)ccc2N2CCCCC2)cc1 (stereo not drawn)	33.1%	-11.0%	-4.1%	3.8%[11.4 µM]	-14.0%	39.8µM*
CC1CCc2sc(C(=O)N(C)CC(=O)Nc3ccc(N4CCOCC4)cc3)cc2C1 (stereo not drawn)	-21.1%	?	-1.6%	?	-8.0%	35.5µM*
Clc1cccc(-c2ccc3ncnc(NCc4ccc5c(c4)OCO5)c3c2)c1	.	-32.7%	.	.	.	0.6%[12.7 µM]
CCCNC(=O)N1[C@H](c2ccc(C)s2)[C@@H](C)C(=O)[C@@H](C)[C@@H]1c1ccc(C)s1	37.0%	-1.6%	.	-3.0%	.	?
Cc1ccc(N2CCN(C(=S)Nc3ccccc3)CC2)cc1	36.5%	-0.3%	6.0%	-16.3%	-1.6%	-3.7%
CCCCOc1ccc(C2=NC(c3cccs3)=Nc3ccc(OC)cc3N2)cc1	-22.9%	?	.	39.8µM*	.	?
CC(C)NC(=O)c1onc(CSc2ccc(F)c(F)c2)c1C(=O)NC(C)C	124.4%	.	.	11.5%	-17.1%	.
COc1cc(/C=N/NC(=O)C(=O)NCC2CCCO2)ccc1O (stereo not drawn)	49.7%	9.8%	-2.6%	-23.3%	-20.2%	11.5%[59 µM]
O=C1COc2ccc(N3C(=O)C=CC3=O)cc2N1	.	100µM*	3.98µM*	.	.	1.41µM*
CC(=O)N1c2ccc(S(=O)(=O)NC(CC(=O)O)c3ccc(Br)cc3)cc2CC1C (stereo not drawn)	17.5%	-15.0%[57.1 µM]	3.0%	?	26.7µM*	7.0%
CCOC(=O)C1=C[C@@H](CC)N(S(=O)(=O)c2ccc(C)cc2)[C@H]1c1cccs1	.	.	.	.	-5.7%	.
CC(=O)Nc1nc(COc2ccccc2)cs1	25.1%	-4.6%	9.0%	-4.5%	-0.5%	0.3%[59 µM]
CCOC(=O)C(CC)Sc1ccc2nnc(-c3ccc(F)cc3)n2n1 (stereo not drawn)	24.9%[57 µM]	.	.	0.8%[57.1 µM]	.	.
COc1ccccc1-c1c(C)nn2c(N3CCN(c4ccccc4OC)CC3)cc(C)nc12	10.3%	-4.9%	-7.0%	?	21.2µM*	?
Cc1ccc(C)c(NC(=O)CN(C)C(=O)c2cccc(N3C(=O)CCC3=O)c2)c1	2.8%	-3.9%	.	-5.6%	-4.9%	39.8µM*
CCOC(=O)N1CCN(C(=O)c2ccc3c(=O)n(-c4ccc(F)cc4)c(=S)[nH]c3c2)CC1	.	-2.4%	11.1%	79.4µM*	0.2%	?
CCCCOc1ccc(C(=O)N/C(=C/C=C/c2ccccc2)C(=O)O)cc1	20.0%	?	-10.8%	-23.6%	-25.0%	50.1µM*
CCCS(=O)(=O)c1c(S(=O)(=O)CCC)c2c(N)cccn2c1C(=O)OC	50.2%	?	28.2µM*	-21.5%	-16.1%	.
Cc1cc(C(=O)COC(=O)CC2Sc3ccccc3NC2=O)c(C)n1-c1ccccc1 (stereo not drawn)	-13.4%	-36.0%	1.0%	?	-5.6%	?
Cc1cccnc1NC(=O)CSc1ncnc2sc(C)c(C)c12	-64.6%	?	.	?	-17.6%	50.1µM*
O=C(O)CNC(=O)CC1S/C(=N/N=C2/NC(=O)CS2)NC1=O (stereo not drawn)	2.3%	20µM*	31.6µM*	22.4µM*	-34.6%	28.2µM*
Cc1ccc(CNC(=O)[C@H]2C[C@@H]2[C@H](NP(=O)(c2ccccc2)c2ccccc2)c2ccccc2)o1	29.8%	?	35.5µM*	-10.8%	-3.9%	50.1µM*
CCc1ccc(/C=C/C(=O)C2C(=O)c3ccccc3C2=O)cc1	22.1%	-3.8%	79.4µM*	-21.4%	26.7µM*	?
COC(=O)CSc1ccnc2cc(Cl)ccc12	10.9%	31.0%	11.9%	-0.3%	8.5%	5.3%
SMILES	HP1b binding inh	BAZ2B block	Sfp inh	JMJD2A Tudor inh	PLK1 PBD inh	G9a inh
CCC1CCCCN1S(=O)(=O)c1ccc(NC(=O)c2cc(=O)c3c(C)cc(C)cc3o2)cc1 (stereo not drawn)	19.9%	-2.5%	.	-9.0%	.	6.1%[59 µM]
COc1ccccc1Nc1nc(-c2ccccc2F)nc2ccccc12	161.8%	105.4%	.	120.5%	.	108.8%[59 µM]
COc1ccc(S(=O)(=O)NCC(c2ccc(F)cc2)N2CCOCC2)cc1Br (stereo not drawn)	35.9%	6.1%	.	-15.8%	-6.9%	?
O=C(O)/C=C(\CC(=O)O)C(=O)O	.	.	-2.6%	.	.	.
Clc1ccc(Sc2cc(Cl)c(Cl)cc2Cl)cc1	.	.	-14.6%	.	.	.
Cc1cc(NC(=O)c2ccco2)ccc1NC(=O)c1ccco1	36.9%	-10.8%	14.0%	-11.0%	-13.0%	4.2%
CSCC[C@H](NC(=O)[C@H](CC(C)C)NC(=O)[C@@H]1CCCN1C(=O)[C@H](Cc1ccccc1)NC(=O)[C@H](Cc1ccccc1)NC(=O)[C@@H]1CCC(=O)N1)C(N)=O	.	.	-17.3%	.	.	.
COc1ccc2ccccc2c1C1NC(=O)c2ccccc2N1 (stereo not drawn)	26.7%	.	.	-11.8%	-9.1%	.
Cc1cc(C)c(C#N)c(SCC(=O)N2CCCCC2)n1	6.9%	-0.1%	31.6µM*	?	?	14.1µM*
CCN1CCN(Cc2ccc(NC(=O)c3cc(NC(=O)c4cc5cccc(OC)c5o4)cc(OC)c3)cc2C(F)(F)F)CC1	8.3%	?	44.7µM*	?	-10.5%	?
COc1ccc(CNC(=O)[C@H](Cc2ccccc2)NC(=O)C2CCNCC2)cc1	35.9%	-4.1%	-6.0%	-6.2%	-12.1%	50.1µM*
CC1=C(C(=O)N(C(C)C)C(C)C)CC(CC(=O)NCCN2CCOCC2)C(=O)N1Cc1ccccc1 (stereo not drawn)	.	.	.	.	-4.7%	.
COc1ccc(-c2nc(C#N)c(N3CCc4ccccc4C3)o2)cc1OC	-38.0%	7.08µM*	4.3%	?	-8.7%	28.2µM*
COc1ccccc1-c1cnc(C(O)c2c(C)cc(C)cc2C)[nH]1 (stereo not drawn)	.	.	.	.	-3.2%	.
c1ccc2c(c1)Nc1nccnc1S2	-23.2%	-1.4%	-88.7%	44.7µM*	15µM*	?
Cc1cccc(N=C2NC(=O)/C(=C/c3cccn3C)S2)c1	1.8%	39.8µM*	-14.1%	?	-19.6%	.
Nc1nc(NCc2ccccc2Cl)c2[nH]cnc2n1	3.3%	.	.	-33.3%	.	.
Cc1ccc(C)c(S(=O)(=O)Nc2nc3ccc(S(N)(=O)=O)cc3s2)c1	-15.5%	7.9%	?	50.1µM*	?	10µM*
COc1ccc(-n2c(CNC(=O)c3ccc(S(=O)(=O)N4CCCC4)cc3)n[nH]c2=S)cc1	8.9%	-6.9%	-2.1%	7.94µM*	-15.3%	?
O=C(O)Cc1nc2nc3c(c(=O)n2[nH]1)CCCC3	6.9%	-2.5%	-21.3%	10µM*	-1.5%	?
Cc1ccc(S(=O)(=O)N2CC3(O)CN(C(=O)OC(C)C)N(C(=O)OC(C)C)CC3(OC(=O)NCc3ccccc3F)C2)cc1 (stereo not drawn)	.	.	.	.	-8.4%	.
O=C1CSC2(C(=O)N(Cc3ccccc3)c3ccccc32)N1c1ccc(Cl)cc1 (stereo not drawn)	27.9%	4.3%	.	-19.9%	.	-40.1%[59 µM]

From PubChem BioAssay
